Screen size: about 320,000 compounds; about 2,100 (0.66%) were called active. Another 53% or so got no clear call; they are omitted. Calls come from the whole dose curve; as a rule, active = well fitted inhibition curve with a large enough effect in the signal ratio, with a control signal flat (not every such curve was filed as active); inconclusive = small, poorly fitted or top-dose-only effect, or effect the other way, or a change in a side signal; inactive = flat fitted curve, though single readings scatter; the % refers to the signal ratio. What follows is part of a selection rich in actives, with near analogues and random picks from the rest.
Experiment: qHTS Assay for Lipid Storage Modulators in Drosophila S3 Cells;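 for cell number change: cells counted by Cell Tracker Red CMTPX staining in the red channel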; for lipid storage change, negative = inhibition: % is set by controls: 0 for no effect and ±100 for the full control effect
Settings: BODIPY lipid droplet fluorescence, 18-24 h, cells fed with added oleic acid; cell number change: measured here: cell count max response; series mostly up to 46.1 µM; lipid storage change, negative = inhibition: at the top concentration
In short: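 Drosophila S3 cells got compounds at several concentrations plus oleic acid (400 uM solution). Laser-scanning cytometry with 488 nm excitation read lipid droplets at 500-530 nm and cells at 575-640 nm. Percent activity was relative to 20 uM Triacsin C.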
Potency is the fitted concentration of half-maximal effect.

Structure (SMILES)	Potency	cell number change [%]	lipid storage change, negative = inhibition	outcome
COc1ccc(/C=C2\SC(=S)N(CCCC(=O)N3CCCCC3CCO)C2=O)cc1 (stereo not given)		-3.77		inactive
CC(Sc1nccn1C)C(=O)Nc1ccc(C(N)=O)cc1 (stereo not given)		24.6	-16.1% [at 0.0737 µM] (inactive)	
COc1ccccc1N1CCN(C(=O)c2ccc(S(=O)(=O)N3CCCCCC3)cc2)CC1		-9.51	-13% (inactive)	
Cc1cc(-c2ccc(C)c(S(=O)(=O)N3CCN(c4ccccn4)CC3)c2)on1		-26.7		inactive
Cc1ccc(S(=O)(=O)CCC(=O)OCC(=O)N2CCc3ccccc32)cc1		-18.3	-12.7% (inactive)	
O=C1NC(=S)S/C1=C\C=C\c1ccc([N+](=O)[O-])o1	6.51 µM (active)	-18.3		
CN(C)S(=O)(=O)N1CCN(c2cc(Cl)ccc2Cl)CC1		-20.4	16.6% (inactive)	
COC(=O)c1ccccc1NC(=O)C1=CC(c2cccs2)=NS(=O)(=O)N1C		5.19	14.1% (inactive)	
COc1ccc(C2CC(c3ccc4ccccc4c3OC(C)=O)=NN2C(=O)/C=C/c2ccccc2)cc1 (stereo not given)	6.51 µM (active)	-4.95		
O=C(CN1C(=O)S/C(=C\c2ccccc2F)C1=O)NC1CCS(=O)(=O)C1 (stereo not given)		-4.18	-4.85% (inactive)	
Clc1ccc(OCCCc2nc(-c3cccnc3)no2)c(Cl)c1	14.6 µM (active)	-29.5		
O=C(c1ccco1)N1CCN(C(=O)C2CC2)CC1		3.46	-0.297% (inactive)	
O=C(NC1CCCCC1)C(c1ccc(F)cc1)N(Cc1ccco1)C(=O)Cn1nnc2ccccc21 (stereo not given)	16.4 µM (active)	19.8		
O=C(O)CC1C(=O)NCCN1CCCc1ccccc1 (stereo not given)				inactive
CC1CCc2cc(F)ccc2N1C(=O)CSc1nnc2c(n1)[nH]c1ccc(F)cc12 (stereo not given)		-17.4	-15.2% (inactive)	
CC1CCN(CCCNC(=O)C2CCN(S(=O)(=O)N3CCC4(CC3)OCCO4)CC2)CC1		1.22	-18.8% (inactive)	
Cc1nc(S(=O)(=O)N2CCN(C3c4ccccc4-c4ccccc43)CC2)cn1C		19.2		inactive
CCCS(=O)(=O)Nc1cccc(-c2ccc3nnc(C)n3n2)c1		7.15	5.14% (inactive)	
COc1ccc(O)c(-c2cc(-c3ccccc3Cl)[nH]n2)c1	3.66 µM (active)	-20.4		
NC(=O)c1cc(-c2csc(-c3cccnc3)n2)ccc1O	25.9 µM (active)	5		
COc1ccc(C2CC3(CC(C)(C)NC(SC)=N3)Oc3cc(O)cc(C)c32)cc1 (stereo not given)	23.1 µM (active)	26.2		
CSc1ccc(S(=O)(=O)N2CCC(C(=O)NCc3ccncc3)CC2)cc1		19.2	-5.08% (inactive)	

Structure (SMILES)	Potency	cell number change [%]	lipid storage change, negative = inhibition	outcome
CCn1c(=O)cc(OCC(=O)Nc2ccc(C)cn2)c2ccccc21		8	23.2% (inactive)	
Cc1cc(/C=C2/C(=O)N(C)C(=S)N2C)ccc1N1CCCC1	4.47 µM (active)	-25.4		
Cc1[nH]n(-c2ccc(Cl)cc2)c(=O)c1N=Nc1cccnc1		8.32	2.79% (inactive)	
COc1cc(OC)cc(C(=O)NC(=S)NNC(=O)Cc2cccs2)c1		0.453	14.8% (inactive)	
CCOC(=O)CC1(c2ccccc2)CCOC(C)(C)C1 (stereo not given)		5.31		inactive
CC(C)CN1CCN(Cc2cnc(N3CCOCC3)s2)CC1CCO (stereo not given)		24.7	9.67% (inactive)	
Cc1c(C(=O)OC(C)C)nnn1-c1nonc1N		7.24	-3.46% (inactive)	
Cc1ccc(S(=O)(=O)N2CCN(C(=O)CSc3ccc(Cl)cc3)CC2)cc1		-6.45	-23.2% (inactive)	
Cc1ccc2cc(CCNC(=O)c3ccc(S(=O)(=O)N4CCCCC4)cc3)c(=O)[nH]c2c1		17.8	20.6% [at 9.22 µM] (inactive)	
Cc1ccc(S(=O)(=O)NCc2ccccc2)cc1C(=O)NCc1ccccn1		-8.5		inactive
CC(CNC(=O)CCC(=O)N1CCOc2ccccc21)c1ccccc1 (stereo not given)		5.19	-12.8% (inactive)	
NC(=O)Cn1nc([N+](=O)[O-])nc1Oc1ccc(Br)cc1		-1.14		inactive
Cc1cc(/C=N/N2CCN(C)CC2)c(C)n1-c1ccccc1F				inactive
CCCCC1C2C(=O)N(c3ccccc3)C(=O)C2ON1c1ccccc1 (stereo not given)		-1.39	14.1% (inactive)	
Cc1ccc(N2CCN(S(=O)(=O)N3CCCCCC3)CC2)cc1Cl		8.56		inactive
c1ccc(-n2nnnc2CN2CCOCC2)cc1		-7	-2.17% (inactive)	
Cc1ccc(NC(=O)CCC(=O)n2nc(C)cc2C)c(C)c1	18.4 µM (active)			
O=C(c1ccc(-n2cncn2)c([N+](=O)[O-])c1)N1CCN(c2cccc(Cl)c2)CC1		25.4	-19.8% (inactive)	
O=C(CN1C(=O)/C(=C/c2ccccc2F)SC1=S)NC1C=CS(=O)(=O)C1 (stereo not given)	16.4 µM (active)	-4.2		
Cn1c(NC(=O)/C=C\c2ccccc2)cc(=O)n(C)c1=O		-2.62		inactive
COc1ccccc1NC(=O)N1C2CCCC1CC(NC(=O)c1ccccc1)C2 (stereo not given)		9.36	-1.34% (inactive)	
COC(=O)C1(C)NC(c2ccc(O)cc2)C2C(=O)N(c3ccc(C)cc3)C(=O)C21 (stereo not given)		-4.99	-17% (inactive)	

From PubChem BioAssay AID2685 (National Center for Advancing Translational Sciences (NCATS), 2010)
